These results are taken from PubChem BioAssay AID1159607 (Small Molecule Screening Facility, UW Madison, 2016).

The whole screen tested about 70,000 compounds, of which about 400 (0.57%) were called active. What follows is part of a selection rich in actives, with near analogues and random picks from the rest. Values without a mark were called inactive. Cut-off read from the data, not from the text of the source: active = FP signal below about 40; inactive = the rest.

The assay relates to RMI core complex (RMI1/RMI2) binding to FANCM MM2 peptide, human. The assay is described as follows: disruptors of RMI1/RMI2 association with MM2 peptide – biochemical, fluorescence polarization, human, primary screen (AID 1159607). Particulars: RMI core complex with F-MM2 peptide, at 33 µM, active compounds read low. For orientation: In fluorescence polarisation assays a small probe gives low polarisation when free and higher when bound to something large.
Take `COc1ccc(NC(=O)c2c(F)cccc2F)cc1N1CCCCC1=O`: the FP signal (polarization) was 54. In the case of `COc1ccccc1CCNC(=O)Cc1csc(Nc2ccc(F)cc2)n1`, the FP signal (polarization) was 65. As for `O=C(Cc1csc(Nc2ccc(F)cc2)n1)NCc1ccccn1`, the FP signal (polarization) is 9 (active). Take `COc1ccc(C(=O)Nc2nc(-c3ccccc3)c(C)s2)cc1`: the FP signal (polarization) was 33 (active).

Regarding `O=C(CSc1nnc(CNC(=O)c2ccc(F)cc2)o1)Nc1ccc2c(c1)OCO2`, the FP signal (polarization) was 57. On to `O=C(Cn1cc(-c2nnc(-c3ccccc3)o2)c2ccccc21)N1CCCC1`, for which the FP signal (polarization) is 130. Consider `COc1cc(-c2nnc(NC(=O)c3ccc([N+](=O)[O-])cc3)o2)cc(OC)c1OC`, for which the FP signal (polarization) was 54. With `Cc1cc(-c2nnc(NC(=O)/C=C/c3ccccc3Cl)o2)nn1C` the figure was 63. Under `CCCc1cc(=O)n(CC(=O)Nc2ccccc2F)cn1` stands 65; under `O=C(/C=C/c1cccs1)Nc1nnc(-c2cc3ccccc3o2)o1`, 56. As to `CSc1nc2ccc(NC(=O)c3ccc(Oc4ccc(C(=O)Nc5ccc6nc(SC)sc6c5)cc4)cc3)cc2s1`, the FP signal (polarization) was 63. Consider `CC(=O)SCC(=O)Nc1sccc1C#N`, for which the FP signal (polarization) was 66. With `CCCC(=O)Oc1c(Cl)cc(N(C(=O)CCC)S(=O)(=O)c2ccc(C)cc2)cc1Cl` the figure was 50; with `COC(=O)c1c(N2C(=O)C3ON(c4ccc(Cl)cc4)C(c4ccco4)C3C2=O)sc(C)c1C` (stereo not given), 25 (active); with `Oc1ccc(Br)cc1C=Nc1ccccn1`, 41. Regarding `O=C(NCCn1ncc2c(=O)n(Cc3cccc([N+](=O)[O-])c3)cnc21)C1CC(=O)N(c2ccc(F)cc2)C1` (stereo not given), the FP signal (polarization) was 71. With `CCN1C(=O)Cc2cc(NC(=O)c3ccc(F)c(F)c3)ccc21`, the FP signal (polarization) is 68.

Turning to `CCc1nnc(C2CCN(S(C)(=O)=O)CC2)s1`, the FP signal (polarization) is 60. On to `CN1C(=O)c2ccc(NC(=O)c3ccn(C)n3)cc2C1=O`, for which the FP signal (polarization) was 71. `O=C(CCn1cncn1)N1CCN(C(=O)N2CCOCC2)CC1`: the FP signal (polarization) is 63. Turning to `O=C(C1=C(O)C(=O)N(CCCN2CCOCC2)C1c1ccco1)c1cccs1` (stereo not given), the FP signal (polarization) is 57. Consider `Cc1ccc(S(=O)(=O)NCCCCCC(=O)Nc2ccncc2)cc1`, for which the FP signal (polarization) is 56. Turning to `Cc1ccccc1OCCCn1c(C2CC(=O)N(C(C)(C)C)C2)nc2ccccc21` (stereo not given), the FP signal (polarization) is 69. Under `CCOC(=O)c1ccc2nc(NC(=O)/C=C/c3ccccc3Cl)sc2c1` stands 62; under `COCCN1CCCc2ccc(NS(=O)(=O)c3ccc(C)c(Cl)c3)cc21`, 78; under `CCOC(=O)c1nn(-c2ccccc2C)c(=O)cc1NCCC(c1ccccc1)c1ccccc1`, 54. For `CC1CCc2c(sc(NC(=O)c3cccc([N+](=O)[O-])c3)c2C#N)C1` (stereo not given), the FP signal (polarization) was 48. With `O=C(/C=C/c1cccc(F)c1)c1cccs1`, the FP signal (polarization) was 64. For `O=C(CSc1nc2ccc(Br)cc2c2nc3ccccc3n12)NCC1CCCO1` (stereo not given), the FP signal (polarization) is 57. For the compound `CC[N+](C)(CC)CCC[n+]1c(-c2ccccc2)c2cc(N)ccc2c2ccc(N)cc21`, the FP signal (polarization) was -45 (active). With `COc1cccc2cc(C(=O)Nc3ccc4nc(N5CCN(C)CC5)sc4c3)oc12`, the FP signal (polarization) is 64.

In the case of `N/C(CS(=O)(=O)c1ccc(Cl)cc1)=N/O`, the FP signal (polarization) was 56. As for `O=C(CC1CCCCN1S(=O)(=O)c1cccs1)Nc1ncccn1` (stereo not given), the FP signal (polarization) was 69. In the case of `O=C(NCc1cccs1)C(=O)N1CCN(c2cccc(Cl)c2)CC1`, the FP signal (polarization) is 53. As for `Cc1cccc(NC(=O)Cn2c(C)cc(C)c(-c3nc(-c4ccc(F)cc4)no3)c2=O)c1C`, the FP signal (polarization) is 137. In the case of `Cc1cccc(NC(=O)Nc2ccc(Nc3ccc(-n4cccn4)nn3)cc2)c1C`, the FP signal (polarization) is 85.

Regarding `Cc1cc(-c2nnc(NC(=O)CCCS(=O)(=O)c3ccc(F)cc3)o2)nn1C`, the FP signal (polarization) was 61. On to `O=C(O)CCNC(=S)Nc1ccc(F)c(Cl)c1`, for which the FP signal (polarization) was 54. Regarding `O=C(c1ccc(=O)n(Cc2cccc(F)c2)n1)N1CCN(Cc2ccccc2)CC1`, the FP signal (polarization) is 59. Under `COc1ccc(Cl)cc1C(=O)Nc1nnc(-c2cccc([N+](=O)[O-])c2)s1` stands 74. Turning to `Cc1ccnc(NS(=O)(=O)c2ccc(NC(=O)c3ccc([N+](=O)[O-])o3)cc2)n1`, the FP signal (polarization) was 61. Take `COc1cccc2cc(-c3cc(=O)oc4cc(OCC(=O)OC(C)(C)C)ccc34)c(=O)oc12`: the FP signal (polarization) was 67. With `NNC(=O)c1cccnc1N` the figure was 51; with `CCOC(=O)c1ccc(NC(=O)CSc2nnc(NC(=O)COc3ccc(Cl)cc3Cl)s2)cc1`, 62; with `Cc1nc(-c2ccc(S(=O)(=O)N3CCN(C(=O)c4ccco4)CC3)s2)cs1`, 60. With `COCC(=O)Nc1ccc2c(c1)C(=O)N(C)c1cc(C)ccc1O2`, the FP signal (polarization) is 69. With `Cc1cc(C)c2nc(N(CCN(C)C)C(=O)/C=C/c3cccs3)sc2c1`, the FP signal (polarization) was 92. With `CCc1ccccc1NC(=O)c1csc(Nc2ccc(S(C)(=O)=O)cc2)n1`, the FP signal (polarization) is 77. For `COc1cccc(-n2c(=S)sc3c(=O)[nH]c(SCC(=O)Nc4ccc(C)c(F)c4)nc32)c1`, the FP signal (polarization) is 48.

As to `COc1ccc(-c2cc(-c3cccs3)nc3sc(C(N)=O)c(N)c23)cc1`, the FP signal (polarization) was 33 (active).

Turning to `O=C(Nc1cc(F)ccc1F)N1CCN(c2ccc(-c3ccc4c(c3)OCO4)nn2)CC1`, the FP signal (polarization) is 123. With `Cc1cc(C(=O)Nc2sccc2-c2nc3ccccc3s2)on1` the figure was 107; with `O=C(Nc1ccc([N+](=O)[O-])cc1)Nc1nc(-c2nc3ccccc3s2)cs1`, 65; with `CC1(C)Cc2cccc(OCc3ccc(C(=O)NCCN4CCOCC4)cc3)c2O1`, 54.

As for `O=C(N/N=C\c1ccncc1)N/N=C\c1ccncc1`, the FP signal (polarization) is 54. On to `Cc1cc(-c2nnc(NC(=O)Cc3ccc(F)cc3)o2)n(C)n1`, for which the FP signal (polarization) is 70. As to `Cc1ccc(C)c(NC(=O)CCS(=O)(=O)c2ccccc2)c1`, the FP signal (polarization) is 70. Regarding `Cc1cccn2c(=O)c(/C=C3\SC(=S)N(C)C3=O)c(NCc3ccc4c(c3)OCO4)nc12`, the FP signal (polarization) is 42. Regarding `COc1ccc(-c2csc3c(=O)n(Cc4ccccc4Cl)cnc23)cc1`, the FP signal (polarization) is 63.

With `CCn1cc(C(=O)N2CCN(Cc3cc(C)ccc3C)CC2)c2nn(-c3ccccc3)c(=O)c-2c1`, the FP signal (polarization) is 64. As for `COc1cc(-c2noc(-c3cc(-c4ccccc4)n[nH]3)n2)cc(OC)c1OC`, the FP signal (polarization) is 95.

In the case of `O=C1NC(=O)c2cc(S(=O)(=O)N(CCO)CCO)cc3cccc1c23`, the FP signal (polarization) was 56. With `CCSc1nnc(NC(=O)c2cc(=O)c(OC)co2)s1` the figure was 64; with `Cc1ccc(C(=O)CSc2nnc3ccc4ccccc4n23)cc1C`, 75; with `CCc1cc(C(=O)c2ccc(OC)cc2)c(NC(=O)CN2CCN(C)CC2)s1`, 69. Take `NC(=O)c1cnn(-c2ccccc2)c1N`: the FP signal (polarization) was 55. In the case of `O=C(O)/C=C/C(=O)Nc1ccc(Oc2ccc(Cl)cc2)cc1`, the FP signal (polarization) was 53.

Consider `CN1C(=O)C(C)(C)COc2ccc(NC(=O)c3ccc(Br)cc3)cc21`, for which the FP signal (polarization) was 68. With `COc1ccc(C)c2sc(N(Cc3cccnc3)C(=O)/C=C/c3ccccc3)nc12` the figure was 55; with `COc1ccc(S(=O)(=O)Nc2ccccc2C(=O)O)cc1C`, 62; with `Cc1c(/C=N\Nc2ccc([N+](=O)[O-])cc2)sc2ccccc12`, 64. As for `CC(=O)c1ccc(NC(=O)CSc2nc(C(F)(F)F)cc(=O)[nH]2)cc1`, the FP signal (polarization) is 54. For the compound `Cc1noc(NS(=O)(=O)c2ccc(N/C=C(\C#N)c3nc4ccccc4n3C)cc2)c1C`, the FP signal (polarization) is 68.

Take `COc1ccc(Oc2cccc(Cl)c2CNC(=O)c2ccccc2N)cc1`: the FP signal (polarization) is 60. Regarding `COc1ccc(-c2nnc(NC(=O)c3cc(Cl)sc3Cl)o2)c(OC)c1`, the FP signal (polarization) was 62.

For the compound `O=C(Nc1cc2ccccc2cc1NC(=O)c1ccc(N2C(=O)CCC2=O)cc1)c1ccc(N2C(=O)CCC2=O)cc1`, the FP signal (polarization) was 57. With `O=C(NCCN1CCN(c2ccc(F)cc2)CC1)C(=O)NC1CC1` the figure was 62; with `O=C(NCC1CCN(Cc2cccs2)CC1)c1ccco1`, 72. For the compound `COc1cn(CC(=O)Nc2ccc(C)cc2C)c(CSc2nnnn2C)cc1=O`, the FP signal (polarization) was 52. For `CN(C)C(C#N)c1cccc(Cl)c1Cl` (stereo not given), the FP signal (polarization) was 69.

As for `O=C(CSc1nnc2ccc(-c3cccs3)nn12)NCCc1ccccc1`, the FP signal (polarization) is 54.

In the case of `Cn1nccc1-c1nnc(NC(=O)c2c(F)cccc2Cl)o1`, the FP signal (polarization) is 75.

Turning to `CSc1cccc(NC(=O)C(=O)NCCc2ccccc2)c1`, the FP signal (polarization) is 65. Under `COC(CC(=O)O)c1nc2ccccc2s1` (stereo not given) stands 59; under `O=C(NCCC1=CCCCC1)C(=O)NCC(c1ccco1)N1CCOCC1` (stereo not given), 57.

On to `C=CCc1cccc2cc(C(=O)Nc3cc(OC)c(Cl)cc3OC)c(=O)oc12`, for which the FP signal (polarization) was 60. Under `CN(C)c1ccc(CCCNC(=O)COc2ccc(Cl)cc2)cc1` stands 69; under `COc1ccc2nc(-c3ccc(OC)c(NC(=O)c4ccccc4Cl)c3)cn2n1`, 13 (active); under `CCOC(=O)c1sc(NC(=O)c2ccc(-c3ccccc3)cc2)nc1-c1ccccc1`, 57. Turning to `Cn1nc(-c2ccc3ccccc3c2)c(=O)n(C)c1=S`, the FP signal (polarization) is 50.
